The record followed here is ChEMBL document CHEMBL3988442, “University of Dundee, Small-Polar-MMV Screening Library” (2021).

Holding throughout (set-up): scale not given: direction of the effect not stated beside the values
Experiment [1] addresses Protein translocase subunit SecA (Escherichia coli (strain K12)) (UniProt P10408). Kind of experiment: Assay to Identify E. coli SecA ATPase Inhibitors. In kind it is functional. The conditions noted are these: 30 µM.
For experiment [2], the target named is T1, Ubiquitin-activating enzyme e1, putative (Leishmania donovani (strain BPK282A1)) (UniProt E9BSI1).
T1 sequence (whole entry): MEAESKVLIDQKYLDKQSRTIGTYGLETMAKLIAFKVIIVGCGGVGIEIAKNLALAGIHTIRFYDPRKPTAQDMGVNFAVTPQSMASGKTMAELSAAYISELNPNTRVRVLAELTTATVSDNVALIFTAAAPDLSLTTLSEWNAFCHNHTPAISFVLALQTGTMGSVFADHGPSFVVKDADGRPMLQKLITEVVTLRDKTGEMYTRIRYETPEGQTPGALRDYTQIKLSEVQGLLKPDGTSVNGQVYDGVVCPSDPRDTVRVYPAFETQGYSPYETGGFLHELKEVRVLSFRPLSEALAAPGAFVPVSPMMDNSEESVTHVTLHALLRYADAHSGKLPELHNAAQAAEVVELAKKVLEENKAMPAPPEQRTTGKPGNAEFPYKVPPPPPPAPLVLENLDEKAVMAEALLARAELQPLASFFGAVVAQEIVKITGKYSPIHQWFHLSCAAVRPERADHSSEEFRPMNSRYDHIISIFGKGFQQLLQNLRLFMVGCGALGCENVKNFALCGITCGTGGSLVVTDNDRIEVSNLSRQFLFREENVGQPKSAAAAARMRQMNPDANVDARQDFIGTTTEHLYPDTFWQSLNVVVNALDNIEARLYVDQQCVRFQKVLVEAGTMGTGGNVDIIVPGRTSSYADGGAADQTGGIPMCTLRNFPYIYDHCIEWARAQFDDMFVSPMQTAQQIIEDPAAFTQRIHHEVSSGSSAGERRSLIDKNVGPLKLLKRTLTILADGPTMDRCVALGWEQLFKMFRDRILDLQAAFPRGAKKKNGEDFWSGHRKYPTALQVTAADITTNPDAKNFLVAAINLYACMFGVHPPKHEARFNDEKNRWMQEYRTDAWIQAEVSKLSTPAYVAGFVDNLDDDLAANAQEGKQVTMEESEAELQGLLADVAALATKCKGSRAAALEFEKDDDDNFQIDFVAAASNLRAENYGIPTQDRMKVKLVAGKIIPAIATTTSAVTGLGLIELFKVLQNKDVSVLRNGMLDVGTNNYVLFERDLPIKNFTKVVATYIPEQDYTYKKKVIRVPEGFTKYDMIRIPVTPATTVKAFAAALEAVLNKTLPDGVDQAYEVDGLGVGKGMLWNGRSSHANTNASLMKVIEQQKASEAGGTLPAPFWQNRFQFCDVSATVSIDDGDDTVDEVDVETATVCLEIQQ
Kind of experiment: Leishmania donovani Ubiquitin Activating Enzyme (LdE1). The class given is functional. The note with it: 30 µM.

The target in experiment [3] is AMP-activated protein kinase, AMPK (Homo sapiens) (UniProt P54646+O43741+P54619+Q9UGJ0+Q9Y478+Q13131+Q9UGI9). The experiment in a line: AMP-dependent Kinase enzyme assay. An in vitro enzyme assay that detects ADP turnover that is directly proportional to AMPK activity. This uses naive AMPK that is activated during the assay with MK-8722. In kind it is functional. The conditions noted are these: 30 µM.

The target in experiment [4] is Sialic acid-binding Ig-like lectin 9 (Homo sapiens) (UniProt Q9Y336). Kind of experiment: Hs-Siglec9 ALPHAscreen SOP 20170721. The note with it: 10 µM. A general note: In Alpha technology, singlet oxygen from a donor bead excites a nearby acceptor bead.
For the next experiment, the system named is Trypanosoma cruzi. Kind of experiment: Trypanosoma cruzi phosphomannomutase and mannose-1-phosphate guanylyltransferase assay. In kind it is functional. The conditions noted are these: 10 µM.
In experiment [5] the target is T2, Arginase-2, mitochondrial (Homo sapiens) (UniProt P78540).
T2 sequence (whole entry): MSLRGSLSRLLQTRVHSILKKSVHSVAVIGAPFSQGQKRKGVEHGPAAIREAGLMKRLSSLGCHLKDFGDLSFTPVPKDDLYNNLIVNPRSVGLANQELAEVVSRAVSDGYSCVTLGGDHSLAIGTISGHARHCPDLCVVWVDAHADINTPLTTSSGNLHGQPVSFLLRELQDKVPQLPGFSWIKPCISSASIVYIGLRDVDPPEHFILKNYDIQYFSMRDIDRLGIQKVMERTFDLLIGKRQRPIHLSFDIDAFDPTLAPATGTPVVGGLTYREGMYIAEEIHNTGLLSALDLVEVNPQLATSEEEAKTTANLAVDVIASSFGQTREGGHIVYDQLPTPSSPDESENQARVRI
Kind of experiment: in vitro enzyme assay to detect the production of urea directly proportional to the activity of Arginase II. Further: in the data most compounds retested in dose-response had high values. The conditions noted are these: 33.3 µM. In kind it is functional.

Experiment [6] deals with T3, Proteasome subunit beta (Trypanosoma cruzi) (UniProt O96673).
T3 sequence (whole entry): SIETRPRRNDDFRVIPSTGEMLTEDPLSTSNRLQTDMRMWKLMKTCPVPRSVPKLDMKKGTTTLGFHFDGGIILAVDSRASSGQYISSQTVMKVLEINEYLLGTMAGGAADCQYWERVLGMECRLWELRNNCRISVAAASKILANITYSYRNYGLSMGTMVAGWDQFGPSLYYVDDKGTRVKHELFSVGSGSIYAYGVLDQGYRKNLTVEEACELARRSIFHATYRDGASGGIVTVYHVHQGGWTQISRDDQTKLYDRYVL
The experiment in a line: Trypanosoma cruzi proteasome chymotrypsin-like activity (TcProtChymo) assay. Further: in the data most compounds retested in dose-response had high values. In kind it is functional. The conditions noted are these: 9.37 µM.

The species named for another experiment is Homo sapiens. The experiment in a line: To identify inhibition of the IFN signalling (Jak-Stat) pathway via expression of an eGFP reporter gene under the control of an IFN-stimulated response element (ISRE) containing MxA promoter. The class given is functional. The conditions noted are these: 30 µM.
Experiment [7] concerns the target T4, Tyrosyl-tRNA synthetase, putative (Trypanosoma cruzi (strain CL Brener)) (UniProt Q4DSP6).
T4 sequence (whole entry): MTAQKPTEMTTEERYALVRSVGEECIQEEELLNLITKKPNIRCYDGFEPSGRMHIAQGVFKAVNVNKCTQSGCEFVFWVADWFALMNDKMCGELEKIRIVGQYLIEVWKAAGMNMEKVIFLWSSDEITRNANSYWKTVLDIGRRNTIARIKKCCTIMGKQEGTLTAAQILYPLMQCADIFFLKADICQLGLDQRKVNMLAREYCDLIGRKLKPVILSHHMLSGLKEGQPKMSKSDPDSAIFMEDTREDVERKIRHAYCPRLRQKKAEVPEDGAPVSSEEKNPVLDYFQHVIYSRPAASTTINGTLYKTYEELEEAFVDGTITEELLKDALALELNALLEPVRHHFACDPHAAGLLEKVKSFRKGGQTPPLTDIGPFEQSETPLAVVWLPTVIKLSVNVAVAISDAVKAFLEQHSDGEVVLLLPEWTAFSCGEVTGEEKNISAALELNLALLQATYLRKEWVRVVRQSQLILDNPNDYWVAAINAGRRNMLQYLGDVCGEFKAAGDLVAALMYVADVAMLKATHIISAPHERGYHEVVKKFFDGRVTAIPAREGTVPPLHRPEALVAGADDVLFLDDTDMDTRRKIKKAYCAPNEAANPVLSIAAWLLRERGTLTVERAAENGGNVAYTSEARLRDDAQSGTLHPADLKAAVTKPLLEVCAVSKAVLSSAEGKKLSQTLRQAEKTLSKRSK
The experiment in a line: Trypanosoma cruzi tyrosyl tRNA synthetase (TcYRS) _High Tyrosine SOP. Further: in the data most compounds retested in dose-response had high values. The class given is functional. The note with it: 30 µM.

Experiment [8] has as its target T4, Tyrosyl-tRNA synthetase, putative (Trypanosoma cruzi (strain CL Brener)). The experiment in a line: Trypanosoma cruzi tyrosyl tRNA synthetase (TcYRS) SOP. In kind it is functional. The note with it: 30 µM.
Experiment [9] deals with Chromo domain-containing protein 1 (Saccharomyces cerevisiae (strain ATCC 204508 / S288c) (Baker's yeast)) (UniProt P32657). Kind of experiment: ScCHD-1 Enzyme Inhibition Assay. Further: in the data most compounds retested in dose-response had high values. In kind it is functional. The note with it: 30 µM.

For some of these results: Measured potencies and affinities stand elsewhere.

Sequence of Sialic acid-binding Ig-like lectin 9 (Homo sapiens) (Q9Y336 whole entry): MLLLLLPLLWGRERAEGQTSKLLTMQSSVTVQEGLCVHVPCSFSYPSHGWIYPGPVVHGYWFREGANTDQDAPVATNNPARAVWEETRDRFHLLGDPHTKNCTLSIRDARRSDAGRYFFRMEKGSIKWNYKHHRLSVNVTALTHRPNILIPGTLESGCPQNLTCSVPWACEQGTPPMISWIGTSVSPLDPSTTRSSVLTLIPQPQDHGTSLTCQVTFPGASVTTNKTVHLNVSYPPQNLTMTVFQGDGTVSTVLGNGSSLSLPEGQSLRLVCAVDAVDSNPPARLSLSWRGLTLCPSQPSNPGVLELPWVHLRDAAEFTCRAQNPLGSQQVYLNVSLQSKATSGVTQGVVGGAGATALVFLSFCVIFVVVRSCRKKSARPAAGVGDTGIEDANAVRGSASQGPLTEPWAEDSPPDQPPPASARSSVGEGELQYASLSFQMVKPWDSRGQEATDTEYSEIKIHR
Sequence of Chromo domain-containing protein 1 (Saccharomyces cerevisiae (strain ATCC 204508 / S288c) (Baker's yeast)) (P32657 whole entry, the tested form may be a part): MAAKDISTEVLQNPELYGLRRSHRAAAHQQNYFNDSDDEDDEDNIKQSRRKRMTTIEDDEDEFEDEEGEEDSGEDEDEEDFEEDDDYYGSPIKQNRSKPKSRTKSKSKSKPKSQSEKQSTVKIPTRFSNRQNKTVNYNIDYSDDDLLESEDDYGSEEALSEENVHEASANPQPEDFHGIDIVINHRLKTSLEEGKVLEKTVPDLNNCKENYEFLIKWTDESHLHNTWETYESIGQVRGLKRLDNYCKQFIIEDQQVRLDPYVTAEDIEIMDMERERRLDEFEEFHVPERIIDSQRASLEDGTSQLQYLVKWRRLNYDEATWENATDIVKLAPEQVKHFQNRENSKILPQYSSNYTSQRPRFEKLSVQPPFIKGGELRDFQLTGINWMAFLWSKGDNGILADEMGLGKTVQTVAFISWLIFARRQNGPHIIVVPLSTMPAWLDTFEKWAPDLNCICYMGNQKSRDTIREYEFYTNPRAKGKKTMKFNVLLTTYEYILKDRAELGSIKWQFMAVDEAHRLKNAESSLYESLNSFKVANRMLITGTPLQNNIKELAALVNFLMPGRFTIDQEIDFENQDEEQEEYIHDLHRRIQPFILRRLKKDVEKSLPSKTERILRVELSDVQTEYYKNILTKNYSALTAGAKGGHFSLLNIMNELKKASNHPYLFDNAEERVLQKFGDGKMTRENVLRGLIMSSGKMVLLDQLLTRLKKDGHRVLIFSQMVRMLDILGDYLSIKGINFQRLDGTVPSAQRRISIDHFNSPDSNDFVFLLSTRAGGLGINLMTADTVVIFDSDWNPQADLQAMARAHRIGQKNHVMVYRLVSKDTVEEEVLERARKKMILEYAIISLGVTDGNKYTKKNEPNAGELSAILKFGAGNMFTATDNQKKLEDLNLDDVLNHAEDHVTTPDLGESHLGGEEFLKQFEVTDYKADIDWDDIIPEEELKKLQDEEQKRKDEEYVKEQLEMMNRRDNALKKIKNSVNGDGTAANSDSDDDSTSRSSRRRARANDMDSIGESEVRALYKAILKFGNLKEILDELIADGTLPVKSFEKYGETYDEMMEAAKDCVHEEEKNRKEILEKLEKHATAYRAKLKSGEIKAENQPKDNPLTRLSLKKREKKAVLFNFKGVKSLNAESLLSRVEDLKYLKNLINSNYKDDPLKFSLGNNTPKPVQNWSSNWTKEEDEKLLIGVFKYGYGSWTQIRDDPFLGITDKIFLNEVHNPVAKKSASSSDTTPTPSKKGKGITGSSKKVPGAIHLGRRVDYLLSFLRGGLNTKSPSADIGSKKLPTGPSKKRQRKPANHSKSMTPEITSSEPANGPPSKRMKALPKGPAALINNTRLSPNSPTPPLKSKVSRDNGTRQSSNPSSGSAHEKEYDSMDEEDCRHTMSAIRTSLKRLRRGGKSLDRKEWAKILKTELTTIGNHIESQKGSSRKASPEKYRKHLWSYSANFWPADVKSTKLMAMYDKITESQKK
Sequence of Protein translocase subunit SecA (Escherichia coli (strain K12)) (P10408 whole entry): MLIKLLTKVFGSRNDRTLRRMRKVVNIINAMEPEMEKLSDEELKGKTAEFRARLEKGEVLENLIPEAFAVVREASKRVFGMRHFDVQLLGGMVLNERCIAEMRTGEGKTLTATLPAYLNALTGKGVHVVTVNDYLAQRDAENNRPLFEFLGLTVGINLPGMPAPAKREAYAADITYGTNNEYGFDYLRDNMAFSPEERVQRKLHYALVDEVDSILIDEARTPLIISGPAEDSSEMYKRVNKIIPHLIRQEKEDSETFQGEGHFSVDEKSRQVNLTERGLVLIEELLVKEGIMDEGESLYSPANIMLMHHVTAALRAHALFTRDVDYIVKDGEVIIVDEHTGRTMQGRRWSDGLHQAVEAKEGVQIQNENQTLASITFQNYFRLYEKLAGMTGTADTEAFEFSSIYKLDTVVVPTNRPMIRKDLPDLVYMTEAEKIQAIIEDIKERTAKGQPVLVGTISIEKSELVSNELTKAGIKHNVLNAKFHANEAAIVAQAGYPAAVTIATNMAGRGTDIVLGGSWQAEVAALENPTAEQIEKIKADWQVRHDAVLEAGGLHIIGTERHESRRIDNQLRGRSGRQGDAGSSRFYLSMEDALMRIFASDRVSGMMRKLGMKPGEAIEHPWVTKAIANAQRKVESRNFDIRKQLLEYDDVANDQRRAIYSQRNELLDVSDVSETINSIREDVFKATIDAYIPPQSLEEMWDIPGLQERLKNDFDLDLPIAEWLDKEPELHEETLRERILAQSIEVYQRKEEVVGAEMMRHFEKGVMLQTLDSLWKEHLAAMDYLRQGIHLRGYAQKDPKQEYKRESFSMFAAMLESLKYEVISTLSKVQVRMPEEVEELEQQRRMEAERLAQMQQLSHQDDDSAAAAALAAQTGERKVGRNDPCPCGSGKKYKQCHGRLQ

For the molecule `Cc1nn(C)c(Cl)c1C1CCCN1c1ncnc2sccc12` (stereo unspecified), the Percent Effect in [1] is -6.84%; in [2], -2.67%; in [3] it was -2.13%; in experiment [4], 8.98%; in the experiment with Trypanosoma cruzi it was 5.36%; in experiment [5] it was 7.29%. In addition, the Percent Effect in [6] was 1.4%; in the experiment filed under Homo sapiens it was 35.8%; in experiment [7] it was 0.546%; in experiment [8], 3.7%; in [9], 0.644%.

Regarding `Cc1cc(C(F)(F)F)nn1C(C)C(=O)Nc1ccncc1` (stereo unspecified), the Percent Effect in experiment [1] was -1.07%; in experiment [2], 25.3%; in [3], -4.73%; in experiment [4], -5.25%; in the experiment on Trypanosoma cruzi, -0.982%; in [5], -12.2%. The Percent Effect in experiment [6] is 8.87%; in the experiment filed under Homo sapiens, 13.8%; in [7], 2.12%; in experiment [8] it was 12.8%; in experiment [9], -9.26%.

With `CCNC(=O)c1nc2c(s1)CCCN2S(C)(=O)=O`, the Percent Effect in experiment [1] is -5.43%; in experiment [2], 24%; in [3] it was -3.85%; in experiment [4], -4.95%; with Trypanosoma cruzi it was 0.772%; in experiment [5] it was -56.8%. For the same molecule, the Percent Effect in experiment [6] is 5.81%; in the experiment listed under Homo sapiens it was 22.1%; in [7] it was -6.25%; in experiment [8], 15%; in experiment [9] it was -18.4%.

Turning to `COCC(NC(=O)c1cc[nH]n1)c1cccc(C(F)(F)F)c1` (stereo unspecified), the Percent Effect in [1] is -5.2%; in experiment [2] it was 16.4%; in [3] it was -2.13%; in experiment [4], 16%; with Trypanosoma cruzi it was 3.92%; in experiment [5], 0.455%. Further, the Percent Effect in experiment [6] is 6.03%; in the experiment listed under Homo sapiens it was 15.4%; in [7], 4.3%; in [8] it was 7.5%; in experiment [9], -5.07%.

Consider `CCc1nc(CN2CCCN(c3nc4ccccc4o3)CC2)no1`, for which the Percent Effect in experiment [1] was 7.05%; in experiment [2] it was 13%; in experiment [3] it was -1.96%; in experiment [4], 2.65%; in the experiment on Trypanosoma cruzi, -9.14%; in experiment [5] it was -13.8%. In addition, the Percent Effect in experiment [6] is 12.2%; in the experiment filed under Homo sapiens, 23.6%; in [7], 4.3%; in [8], 8.64%; in experiment [9], -0.262%.

As to `CC(C)c1nc(C2CCCN2Cc2ccno2)no1` (stereo unspecified), the Percent Effect in experiment [1] was -2.76%; in [2], -2.6%; in experiment [3], -0.797%; in [4], 8.93%; with Trypanosoma cruzi, -2.81%; in [5], 2.13%. Besides, the Percent Effect was -1.52% in experiment [6]; 14.5% in the experiment filed under Homo sapiens; 2.91% in [7]; -2.44% in experiment [8]; 4.2% in experiment [9].

Turning to `CC(CNC(=O)Nc1ccc(N(C)C)nc1)Cn1cccn1` (stereo unspecified), the Percent Effect was -4.28% in [1]; 4.17% in experiment [2]; -13.8% in [3]; -3.22% in [4]; -3.21% in the experiment with Trypanosoma cruzi; 3.09% in [5]. Moreover, the Percent Effect in experiment [6] was 13.7%; in the experiment listed under Homo sapiens, -15.8%; in experiment [7], -3.16%; in experiment [8], 2.56%; in [9], -3.32%.

With `COC(=O)c1cccn1C1CCN(C(=O)c2cn[nH]c2C)CC1`, the Percent Effect was -3.48% in [1]; 10.4% in experiment [2]; 0.41% in experiment [3]; 9.63% in [4]; 4.31% with Trypanosoma cruzi; 0.356% in experiment [5]. Moreover, the Percent Effect is 8.11% in experiment [6]; 21% in the experiment filed under Homo sapiens; 6.8% in experiment [7]; 19.5% in [8]; -9.12% in experiment [9].

As for `CCCN1CCC(N(Cc2ncc(C)o2)C(C)=O)C1` (stereo unspecified), the Percent Effect in experiment [1] was -6.17%; in [2], 0%; in experiment [3], -14.9%; in experiment [4] it was 26.2%; in the experiment on Trypanosoma cruzi, 2.05%; in experiment [5], -0.744%. Moreover, the Percent Effect in [6] is 22.6%; in the experiment listed under Homo sapiens, 1.11%; in experiment [7], 3.23%; in [8], 1.24%; in experiment [9] it was -1.33%.

On to `O=C(c1ccncc1F)N1CCN(CC2CC2)c2ncccc2C1`, for which the Percent Effect in [1] is -8.25%; in experiment [2], -1.33%; in experiment [3] it was 4.65%; in experiment [4], -2.72%; in the experiment with Trypanosoma cruzi, -9.63%; in experiment [5], -14.6%. Also, the Percent Effect in experiment [6] was 10.2%; in the experiment filed under Homo sapiens, -11%; in experiment [7], -6.35%; in experiment [8], -10.3%; in [9], -9.4%.

Take `CNC(=O)[C@@]12CCC3(CCN(C(C)=O)CC3)[C@@H]1CN(S(C)(=O)=O)C2`: the Percent Effect in experiment [1] is -4.16%; in [2] it was 8.11%; in [3], -2.4%; in [4], -2.81%; with Trypanosoma cruzi, -4.01%; in experiment [5], 4.22%. The Percent Effect in [6] was -0.0858%; in the experiment listed under Homo sapiens it was 1.1%; in experiment [7], 5.38%; in experiment [8], 6.17%; in experiment [9], -3.18%.
